The panel holds about 83,000 compounds, 20% with a hit somewhere; the sample as a whole holds those more often.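 Each cell line was grown in a 96-well plate and treated with one concentration of compound for 48 hours. Values below 10 were considered active.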 A number with no mark means an inactive call. Activity calls are given as the source filed them.

The experiment relates to HL-60(TB) leukemia. Nature of the experiment: NCI-60 one-dose screen, 48 h (100 = growth as untreated, 0 = no growth, -100 = all killed). The conditions noted are these: 10 µM unless noted.
For the compound `Cc1n[nH]c2ccc(Br)cc2c1=O`, the growth is 94.3%.

On to `CCOC(=O)C1C(=O)C=C(c2ccccc2)CC1c1sc(N(C)Cc2ccccc2)nc1Cl` (stereo not given), for which the growth is 78.4%.

For `COc1ccc(-c2[nH]ncc2/C=C/c2cc(C(F)(F)F)[nH]c(=O)n2)cc1`, the growth was 92%.

On to `CNc1ccc(Br)cc1-c1n[nH]c(=O)[nH]c1=O`, for which the growth was 104%.

As to `Cc1ccc(-c2csc(NC(=O)CSc3nc(N)cc(N)n3)n2)cc1`, the growth is 48.9%.

With `COc1cccc(NC(=O)c2sc3nc(C)c(C(O)c4ccccc4)cc3c2N)c1` (stereo not given), the growth was -52% (active).

With `Cc1ccnc(Nc2ccc([N+](=O)[O-])c(NCCN3CCOCC3)n2)c1`, the growth is -14.9% (active).

For `CC(=O)Oc1ccc(/C(=C(\C)c2ccc(Cl)cc2)c2ccc(OCCN3CCCCC3)cc2)cc1`, the growth was 27.4%.

With `CC(=O)c1cc2ccccc2o1`, the growth was 102%.

In the case of `Oc1ccc(Br)cc1/C=N/NC(=S)NC12CC3CC(CC(C3)C1)C2`, the growth was -25.8% (active).

With `CC(=O)Nc1ccc(Cl)cc1Cl`, the growth was 109%.

`c1cc(NCCc2ccncc2)nc(-n2cnc3ccccc32)c1`: the growth was 67.7%.

On to `Clc1ccc(C2CC(c3cccc(Nc4ccncc4)c3)=NN2c2ccc(Cl)cc2)cc1` (stereo not given), for which the growth is -45.3% (active).

With `COc1cc(C(=O)NC(=S)Nc2ccc3ccccc3c2)cc(OC)c1OC`, the growth is 97.1%.

Turning to `O=C(NNC(=S)Nc1ccccc1)c1ccc(Nc2ncnc3c2cnn3-c2cccc(Br)c2)cc1`, the growth was 111%.

For `Cc1ccc2oc(=O)cc(-c3cc(-c4cc5ccccc5oc4=O)nc(N)c3C#N)c2c1`, the growth is 93.5%.

In the case of `COc1ccc(C2=NN(c3ccc(S(N)(=O)=O)cc3)C(c3cn(-c4ccccc4)nc3-c3ccc(Cl)cc3)C2)cc1` (stereo not given), the growth was 84.5%.

Consider `CCOC(=O)NN1CC(O)=C(c2nc(-c3ccc(Br)cc3)cs2)C1=N`, for which the growth is 98.8%.

Regarding `COc1ccc(-c2cc(=O)oc3c4c(ccc23)OCN(Cc2ccc(F)cc2)C4)cc1`, the growth is 47.9%.

Consider `COC(=O)c1ccc(NC(N)=NCC(C)(C)COc2ccc(C(F)(F)F)cc2)nc1`, for which the growth is -49% (active).

For the compound `NC(N)=N/N=C(/c1ccccc1)c1ccc(F)cc1`, the growth was -70.6% (active).

Regarding `Cc1[nH]n(C(N)=S)c(=O)c1N=Nc1ccc(S(=O)(=O)Nc2ccncn2)cc1`, the growth was 103%.

For `O=c1nc2n(nc1/C=C/c1ccco1)CC(c1ccc(Cl)cc1)=NN2`, the growth is 70.1%.

For `O=C1O[C@@H](c2ccccc2Cl)[C@@H]2c3cc4c(cc3CCN12)OCO4`, the growth is 92.1%.

As for `Cc1cc2nc(CS)[nH]c2cc1C`, the growth is 80.1%.

Consider `CCOC(=O)c1c2c(n3c1NCC3)-c1ccccc1C2=O`, for which the growth is 86.8%.

`FC(F)(F)c1ccc(CNc2ccc(Cc3c[nH]c4ncc(Cl)cc34)cn2)cn1`: the growth was 4.54% (active).

For the compound `CC(=O)OCCC/C(=C\c1ccc2ccccc2c1)[N+](=O)[O-]`, the growth was -61% (active).

As to `O=S(=O)(/N=C1C=C/C(=N\S(=O)(=O)c2ccccc2)c2ccccc2\1)c1ccccc1`, the growth was 100%.

With `CN(C)CCOc1ccc(/C(=C(/CCCl)c2ccccc2)c2ccccc2)cc1`, the growth was -33% (active).

Consider `CCCCCCC(CCCC)COC(=O)c1ccc(Cl)cc1` (stereo not given), for which the growth was 100%.

For `C/C(=N\Nc1nc(C)cs1)c1cc2ccccc2o1`, the growth is 83.4%.

For `COc1ccc(-c2cc(-c3ccc(Nc4nc(Nc5ccc(Cl)cc5)nc(Nc5ccc(Cl)cc5)n4)cc3)nc(N)c2C#N)cc1`, the growth was 28.3%.

For the compound `O=C1C=CC(=Nc2cc(Br)c(O)c(Br)c2)C=C1`, the growth was 29.9%.

In the case of `COc1ccc(-c2nc3c(c(C)nn3-c3ccc(F)cc3)c(=O)[nH]2)cc1`, the growth is 70%.

For `COc1cccc(-c2ccc3c(c2)C2CCN(Cc4ccccc4)C3C2)c1` (stereo not given), the growth was 46.2%.

With `Cc1cc2c(-c3nc4ccccn4c3NC34CC5CC(CC(C5)C3)C4)c(O)c(O)cc2c(O)c1-c1c(C)cc2c(-c3nc4ccccn4c3NC34CC5CC(CC(C5)C3)C4)c(O)c(O)cc2c1O`, the growth is 5.04% (active).

As for `COc1ccc2c(c1)[nH]c(=O)c1c3cccc(F)c3cn21`, the growth is 11.2%.

For `CN1C(=O)CN2CCc3ccccc3C2c2cc(Cl)ccc21` (stereo not given), the growth was 86.8%.

As for `CN(C)c1ccc(/C=C/c2sc3ccc4ccccc4c3[n+]2C)cc1`, the growth was -41.8% (active).

For the origin of these results see PubChem BioAssay (NCI).
